Records with an inconclusive call do not appear. Entries that show only a call come without a potency. Active and inactive are the calls of the source. Unless noted, calls follow the shape of the dose curve; as a rule, active = well fitted curve in the direction sought with a large enough effect in the repeat runs; inconclusive = weak or mixed curves; inactive = no such curve, though single readings can be large; an effect the other way counts as inactive or inconclusive.
Columns and labels:
[1] = qHTS assay to identify aromatase inhibitors - cell viability counter screen (AID 743084);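 also: cells stimulated with testosterone during compound exposure; nearly all actives have a fitted effect of over 55% in size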; also: potency is read from the fitted curve at half-maximal effect
[2] = target: Aryl hydrocarbon receptor (Homo sapiens) (UniProt P35869); assay: qHTS assay to identify small molecule that activate the aryl hydrocarbon receptor (AhR) signaling pathway (AID 743085); also: nearly all actives have a fitted effect of over 15% in size; also: potency is read from the fitted curve at half-maximal effect;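 as to activation: HG2L7.5c1 human HepG2 liver cells with stably integrated DRE-driven firefly reporter; series mostly up to about 70 µM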
In short: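 HepG2 cells (HG2L7.5c1) stably carrying a firefly luciferase reporter driven by 20 dioxin responsive elements were exposed to compound for 24 h at 37C after a 5 h settling period; luminescence rise (ONE-Glo) indicated activation.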

[3] = target: Peroxisome proliferator-activated receptor gamma (Homo sapiens) (UniProt P37231); assay: qHTS assay to identify small molecule antagonists of the peroxisome proliferator-activated receptor gamma (PPARg) signaling pathway (AID 743191; calls by dose curve; also: series mostly up to about 63 µM; nearly all actives have a fitted effect of over 30% in size)
In short: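 GeneBLAzer PPARg UAS-bla HEK293H cells, 5 h post-plating, exposed to compounds 17 h at 37C. LiveBLAzer B/G FRET substrate added for 1 h at room temperature; beta-lactamase reporter read by fluorescence intensity.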

[4] = qHTS assay to identify small molecule antagonists of the peroxisome proliferator-activated receptor gamma (PPARg) signaling pathway - cell viability counter screen (AID 743194); also: nearly all actives have a fitted effect of over 55% in size
In short: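 Cytotoxicity counter screen in PPARg-bla HEK293H cells, same wells as reporter assay. Compounds plus 50 nM rosiglitazone (final) for 17 h at 37 C, then viability read by CellTiter-Glo luminescence.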

[5] = qHTS assay for small molecule agonists of the antioxidant response element (ARE) signaling pathway - cell viability counter screen (AID 743203; calls by dose curve; also: nearly all actives have a fitted effect of over 55% in size)
In short: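 HepG2 cells carrying ARE-driven beta-lactamase; 2,000 cells/well; 5 hrs plating; compound pinned from DMSO; 16 hrs 37C/5% CO2; CellTiter-Glo added; 30 min RT; luminescence.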

[6] = qHTS assay for small molecule activators of the heat shock response signaling pathway - cell viability counter screen (AID 743209); also: nearly all actives have a fitted effect of over 50% in size
In short: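 Luminescence from CellTiter-Glo, added after the beta-lactamase FRET read, gave the viability signal. Cells were HSE-bla HeLa treated with DMSO-dissolved compounds for 5 h at 37 C following overnight plating.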

[7] = qHTS assay for small molecule activators of the heat shock response signaling pathway (AID 743210; active = well fitted activation curve with a large enough effect in the signal ratio in the repeat runs, with a control signal flat, not every such curve was filed as active; the % refers to the signal ratio;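 also: HeLa cells with beta-lactamase reporter driven by heat shock elements; series mostly up to about 63 µM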)
In short: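 Quantitative high-throughput format using an engineered HeLa line in which heat shock response elements drive beta-lactamase; after 5 h with compound, cells received a B/G FRET substrate and fluorescence was read.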

[8] = target: Peroxisome proliferator-activated receptor delta (Homo sapiens) (UniProt Q03181); assay: qHTS assay to identify small molecule agonists of the peroxisome proliferator-activated receptor delta (PPARd) signaling pathway (AID 743212; calls by dose curve)
In short: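 Quantitative high-throughput agonist screen in a HEK293H beta-lactamase reporter line under UAS control. Compounds in DMSO, at 37 C. Fluorescence read after 2 h with FRET substrate at room temperature.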

[9] = target: Bile acid receptor (Homo sapiens) (UniProt Q96RI1); assay: qHTS assay to identify small molecule antagonists of the farnesoid-X-receptor (FXR) signaling pathway (AID 743217; active = well fitted inhibition curve with a large enough effect in the signal ratio in the repeat runs, not every such curve was filed as active; the % refers to the signal ratio)
In short: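 HEK 293T FXR-UAS-bla, 5000 cells/well; compound + CDCA 50 uM final; 16 h, 37 °C; B/G FRET substrate 2 h RT; fluorescence.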

[10] = qHTS assay to identify small molecule agonists of the farnesoid-X-receptor (FXR) signaling pathway - cell viability counter screen (AID 743218); also: nearly all actives have a fitted effect of over 45% in size
In short: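 HEK 293T FXR-bla cells; 5 h pre-incubation, 16 h compound exposure at 37 C; LiveBLAzer substrate 2 h RT, then CellTiter-Glo 30 min RT, luminescence.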

[11] = target: Bile acid receptor (Homo sapiens) (UniProt Q96RI1); assay: qHTS assay to identify small molecule agonists of the farnesoid-X-receptor (FXR) signaling pathway (AID 743220; active = well fitted activation curve with a large enough effect in the signal ratio in the repeat runs, not every such curve was filed as active; the % refers to the signal ratio)
In short: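 Beta-lactamase reporter under UAS control in GeneBLAzer FXR HEK 293T cells (5000/well) measured with LiveBLAzer FRET substrate after 2 h at room temperature. Compound exposure lasted 16 h at 37C.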

[12] = qHTS assay to identify small molecule antagonists of the farnesoid-X-receptor (FXR) signaling pathway - cell viability counter screen (AID 743221; active = well fitted cell-killing curve with a large enough effect in the repeat runs, not every such curve was filed as active; also: nearly all actives have a fitted effect of over 50% in size)
In short: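 FXR-UAS-bla HEK 293T cells were treated with test compounds plus chenodeoxycholic acid (50 uM final) for 16 h at 37 C. Cell viability in the same wells was then read as CellTiter-Glo luminescence after 30 min at room temperature.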

[13] = target: Vitamin D3 receptor (Homo sapiens) (UniProt P11473); assay: qHTS assay to identify small molecule agonists of the vitamin D receptor (VDR) signaling pathway (AID 743222; calls by dose curve)
In short: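 VDR-bla cells, 2,000/well; 4 h preincubation 37C; cpd (DMSO) 16 h; LiveBLAzer B/G substrate 2 h RT; fluorescence intensity read.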

[14] = target: Vitamin D3 receptor (Homo sapiens) (UniProt P11473); assay: qHTS assay to identify small molecule antagonists of the vitamin D receptor (VDR) signaling pathway (AID 743223; active = well fitted inhibition curve with a large enough effect in the signal ratio in the repeat runs, not every such curve was filed as active; the % refers to the signal ratio)
In short: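 VDR-bla cells were plated, incubated 4 h at 37C, then given compound and 1alpha,25-dihydroxyvitamin D3 (3 nM final). After 16 h at 37C, LiveBLAzer B/G FRET substrate was added for 2 h at room temperature and fluorescence read.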

[15] = target: Peroxisome proliferator-activated receptor gamma (Homo sapiens) (UniProt P37231); assay: qHTS assay to identify small molecule agonists of the peroxisome proliferator-activated receptor gamma (PPARg) signaling pathway (AID 743094; active = well fitted activation curve with a large enough effect in the signal ratio in the repeat runs, not every such curve was filed as active; the % refers to the signal ratio)
In short: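 Beta-lactamase FRET fluorescence was the read-out after a 1 h room-temperature substrate step, following 17 h compound treatment at 37C of HEK293H cells expressing a UAS-driven bla reporter responsive to PPARg.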

[16] = qHTS assay to identify small molecule agonists of the peroxisome proliferator-activated receptor delta (PPARd) signaling pathway - cell viability counter screen (AID 743211); also: nearly all actives have a fitted effect of over 55% in size
In short: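 PPARd-bla HEK293H cells (UAS-beta-lactamase reporter) were treated with compounds for 17 h at 37 C. Viability was then read in the same wells by CellTiter-Glo luminescence after 30 min at room temperature.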

[17] = qHTS assay to identify small molecule antagonists of the peroxisome proliferator-activated receptor delta (PPARd) signaling pathway - cell viability counter screen (AID 743213); also: nearly all actives have a fitted effect of over 50% in size
In short: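 Same-well viability: cells pre-incubated 5 h, dosed with compound plus 300 nM L165041, kept 17 h at 37 C, FRET substrate 2 h RT, then CellTiter-Glo 30 min RT and luminescence.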

[18] = target: Peroxisome proliferator-activated receptor delta (Homo sapiens) (UniProt Q03181); assay: qHTS assay to identify small molecule antagonists of the peroxisome proliferator-activated receptor delta (PPARd) signaling pathway (AID 743215; active = well fitted inhibition curve with a large enough effect in the signal ratio in the repeat runs, not every such curve was filed as active; the % refers to the signal ratio;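 also: cells stimulated with agonist L165041 at 300 nM final during compound exposure; series mostly up to about 62 µM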)
In short: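 Read-out is beta-lactamase FRET fluorescence, measured 2 h after substrate addition at room temperature. Beforehand, UAS-bla HEK293H cells carrying the PPARd reporter were exposed to compounds with L165041 at 300 nM final for 17 h at 37 C.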

[19] = qHTS assay to identify small molecule that activate the aryl hydrocarbon receptor (AhR) signaling pathway - cell viability counter screen (AID 743086);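 also: HepG2 liver cells carrying the AhR DRE luciferase reporter; series mostly up to about 70 µM; nearly all actives have a fitted effect of over 45% in size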
In short: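 HepG2-AhR-luc (HG2L7.5c1) cells, 4000/well, treated 24 h at 37 C with compound; viability measured as CellTiter-Fluor fluorescence after 30 min in the same wells as the luciferase read.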

[20] = qHTS assay for small molecule agonists of the antioxidant response element (ARE) signaling pathway (AID 743202; active = well fitted activation curve with a large enough effect in the signal ratio in the repeat runs, not every such curve was filed as active; the % refers to the signal ratio)
In short: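 Agonist mode reporter screen: HepG2 cells with ARE-controlled beta-lactamase are incubated with test compounds for 16 h at 37 C, and beta-lactamase activity is measured as fluorescence of cleaved B/G FRET substrate.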

Chain of Vitamin D3 receptor (Homo sapiens) (P11473 whole entry, looked up): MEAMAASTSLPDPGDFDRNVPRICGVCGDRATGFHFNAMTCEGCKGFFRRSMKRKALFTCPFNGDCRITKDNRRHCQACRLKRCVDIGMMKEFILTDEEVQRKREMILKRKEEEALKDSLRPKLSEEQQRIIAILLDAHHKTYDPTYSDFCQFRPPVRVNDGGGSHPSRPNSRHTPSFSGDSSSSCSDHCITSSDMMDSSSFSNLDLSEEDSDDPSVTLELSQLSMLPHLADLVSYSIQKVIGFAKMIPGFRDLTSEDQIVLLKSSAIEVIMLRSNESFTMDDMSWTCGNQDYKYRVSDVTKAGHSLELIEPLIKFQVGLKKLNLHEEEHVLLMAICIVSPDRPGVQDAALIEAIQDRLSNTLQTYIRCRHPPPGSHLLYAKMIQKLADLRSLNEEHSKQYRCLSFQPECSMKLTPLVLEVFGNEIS
Chain of Aryl hydrocarbon receptor (Homo sapiens) (P35869 whole entry, looked up): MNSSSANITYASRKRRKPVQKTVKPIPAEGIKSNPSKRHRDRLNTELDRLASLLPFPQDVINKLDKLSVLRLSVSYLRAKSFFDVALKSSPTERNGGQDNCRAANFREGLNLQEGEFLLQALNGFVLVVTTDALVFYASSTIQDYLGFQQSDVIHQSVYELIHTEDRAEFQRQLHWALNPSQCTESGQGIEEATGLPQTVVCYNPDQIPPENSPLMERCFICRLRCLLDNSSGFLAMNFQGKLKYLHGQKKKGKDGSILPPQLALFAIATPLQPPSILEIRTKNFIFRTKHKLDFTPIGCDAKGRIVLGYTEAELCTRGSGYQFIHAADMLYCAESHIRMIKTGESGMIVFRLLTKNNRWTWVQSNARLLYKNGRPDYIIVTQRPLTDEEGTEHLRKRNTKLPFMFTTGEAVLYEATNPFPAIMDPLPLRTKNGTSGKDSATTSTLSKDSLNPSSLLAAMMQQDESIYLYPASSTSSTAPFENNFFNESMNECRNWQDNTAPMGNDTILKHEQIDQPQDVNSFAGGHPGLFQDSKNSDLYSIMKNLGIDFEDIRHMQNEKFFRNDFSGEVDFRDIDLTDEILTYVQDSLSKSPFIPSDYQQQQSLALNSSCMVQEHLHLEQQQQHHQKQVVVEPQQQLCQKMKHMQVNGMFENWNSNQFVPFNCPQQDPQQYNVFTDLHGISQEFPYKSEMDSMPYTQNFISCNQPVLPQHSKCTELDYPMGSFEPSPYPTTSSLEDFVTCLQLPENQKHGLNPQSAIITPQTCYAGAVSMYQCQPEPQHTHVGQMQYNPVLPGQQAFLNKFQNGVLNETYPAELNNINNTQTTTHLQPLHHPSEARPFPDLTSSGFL
Chain of Peroxisome proliferator-activated receptor gamma (Homo sapiens) (P37231 whole entry, looked up): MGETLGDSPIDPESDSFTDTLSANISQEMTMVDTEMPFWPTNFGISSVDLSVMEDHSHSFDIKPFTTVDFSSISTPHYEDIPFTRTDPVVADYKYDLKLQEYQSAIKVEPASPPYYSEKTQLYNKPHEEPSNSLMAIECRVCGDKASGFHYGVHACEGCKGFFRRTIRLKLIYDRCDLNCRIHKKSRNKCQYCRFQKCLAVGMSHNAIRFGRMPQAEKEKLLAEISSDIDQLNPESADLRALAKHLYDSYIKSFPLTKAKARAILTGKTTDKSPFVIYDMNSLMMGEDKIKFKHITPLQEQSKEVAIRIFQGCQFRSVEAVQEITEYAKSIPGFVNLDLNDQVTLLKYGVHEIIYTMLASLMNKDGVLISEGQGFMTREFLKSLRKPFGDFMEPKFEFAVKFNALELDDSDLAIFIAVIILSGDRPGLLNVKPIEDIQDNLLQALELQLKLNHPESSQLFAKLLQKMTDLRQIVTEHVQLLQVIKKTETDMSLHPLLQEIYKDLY
Chain of Peroxisome proliferator-activated receptor delta (Homo sapiens) (Q03181 whole entry, looked up): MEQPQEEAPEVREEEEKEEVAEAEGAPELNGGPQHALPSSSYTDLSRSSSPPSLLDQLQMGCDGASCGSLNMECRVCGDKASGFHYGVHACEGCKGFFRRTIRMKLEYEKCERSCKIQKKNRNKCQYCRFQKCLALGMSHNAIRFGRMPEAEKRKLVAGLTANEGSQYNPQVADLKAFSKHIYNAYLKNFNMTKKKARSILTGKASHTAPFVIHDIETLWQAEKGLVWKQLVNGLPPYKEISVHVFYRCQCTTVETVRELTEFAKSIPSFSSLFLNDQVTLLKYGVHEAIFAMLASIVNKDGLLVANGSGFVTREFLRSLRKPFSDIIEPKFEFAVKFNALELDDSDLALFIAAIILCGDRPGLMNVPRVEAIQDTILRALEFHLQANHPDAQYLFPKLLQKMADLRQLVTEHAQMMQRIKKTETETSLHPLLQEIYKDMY
Chain of Bile acid receptor (Homo sapiens) (Q96RI1 whole entry, looked up): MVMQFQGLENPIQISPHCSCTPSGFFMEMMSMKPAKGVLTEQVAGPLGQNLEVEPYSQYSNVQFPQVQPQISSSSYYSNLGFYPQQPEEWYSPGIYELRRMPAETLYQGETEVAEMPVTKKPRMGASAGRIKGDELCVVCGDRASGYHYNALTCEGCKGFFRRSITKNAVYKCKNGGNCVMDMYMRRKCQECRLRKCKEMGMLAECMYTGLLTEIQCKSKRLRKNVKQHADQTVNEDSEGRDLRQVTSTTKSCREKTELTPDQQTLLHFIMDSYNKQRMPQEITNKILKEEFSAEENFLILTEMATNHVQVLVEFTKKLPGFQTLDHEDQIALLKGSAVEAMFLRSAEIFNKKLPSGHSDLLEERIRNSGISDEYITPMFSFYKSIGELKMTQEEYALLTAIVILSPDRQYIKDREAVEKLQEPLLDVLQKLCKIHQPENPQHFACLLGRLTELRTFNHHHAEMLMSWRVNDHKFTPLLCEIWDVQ

Structure (SMILES)	Potency [1]	Potency [2]	Potency [3]	outcome [4]	Potency [5]	outcome [6]	outcome [7]	outcome [8]	outcome [9]	Potency [10]	outcome [11]	Potency [12]	outcome [13]	outcome [14]	outcome [15]	Potency [16]	Potency [17]	Potency [18]	Potency [19]	Potency [20]
O=C(CCCN1CCC(O)(c2cccc(C(F)(F)F)c2)CC1)c1ccc(F)cc1	inactive	inactive	inactive	inactive	inactive	inactive	inactive	inactive	inactive	inactive	inactive	inactive	inactive	inactive						
N=C(N)c1ccc(OCCCOc2ccc(C(=N)N)cc2)cc1	inactive	inactive	inactive	inactive		inactive	inactive	inactive				inactive	inactive	inactive	inactive	inactive	inactive			
CCOC(C)(C)C	inactive	inactive	inactive	inactive	inactive	inactive	inactive	inactive	inactive	inactive	inactive	inactive	inactive	inactive	inactive	inactive	inactive	inactive		
CN(C)CCCSc1ccccc1NC(=O)/C=C/c1ccccc1	inactive			inactive	inactive	inactive	inactive	inactive			inactive	inactive	inactive	inactive	inactive	inactive	inactive	inactive	inactive	inactive
COC(=O)[C@@H](N)Cc1ccc(O)c(O)c1	26.6 µM (active)	26.6 µM (active)		inactive	inactive	inactive	inactive			inactive		inactive			inactive	inactive	inactive			
CCCCCCCCCCCCCCCCC	inactive	inactive	inactive	inactive		inactive	inactive	inactive	inactive	inactive	inactive	inactive	inactive	inactive	inactive	inactive	inactive	inactive		inactive
CC(=O)Nc1c(I)cc(I)c(C(=O)O)c1I	inactive	inactive		inactive		inactive	inactive	inactive		inactive		inactive	inactive	inactive		inactive	inactive	inactive		inactive
CCCCC(CC)COC(=O)c1ccccc1O (stereo not drawn)	inactive	inactive	inactive	inactive			inactive	inactive		inactive		inactive	inactive	inactive	inactive	inactive	inactive			inactive

Source: PubChem BioAssay (Tox21)
